Test results from the supplement of paper PMC7366291.
Counter-ions that a name gives are not always drawn. ± gives the standard deviation or the standard deviation of the averaged measurements.

How the values were obtained:
Conditions in all cases: 25 µM; exposure: 24-48 hpf
[1] = tested on: Danio rerio Tg(wt1b:EGFP) embryo, pronephros; assay: glomerular separation, fold change vs DMSO control; higher = glomeruli further apart (abnormal)
In short: (§1)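 Dechorionated Tg(wt1b:EGFP) zebrafish embryos were exposed to 25 μM compound in 0.5% DMSO, HEPES-buffered E3 with 0.003% PTU, from 24 to 48 hpf at 28.5°C. Pronephroi were imaged dorsally in agarose-filled 96-well plates (470 nm, 10 z-slices). On maximum projections, 16 reference points were set manually in Fiji and a macro computed distances and angles. Values more than 2 SD from the feature mean were excluded. Each feature is a fold change relative to the mean of same-day DMSO controls.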

[2] = tested on: Danio rerio Tg(wt1b:EGFP) embryo, pronephros; assay: glomerular width (mean of left and right), fold change vs DMSO control; higher = wider glomerulus
In short: as §1

[3] = tested on: Danio rerio Tg(wt1b:EGFP) embryo, pronephros; assay: fraction of imaged embryos annotated as normal kidney; higher = less nephrotoxic; extreme values may be limits of the assay
In short: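 The read-out is the proportion of embryos in each treatment manually annotated as normal-kidney. Exposure ran from 24 to 48 hpf at 28.5°C in 12-well plates, using dechorionated Tg(wt1b:EGFP) zebrafish embryos in 5 mM HEPES-buffered E3 with 0.003% PTU, 0.5% DMSO and 25 μM compound. For imaging, larvae were anaesthetised with tricaine, positioned dorsally in agarose-filled 96-well plates and captured by widefield fluorescence (470 nm, 10 z-slices), with scoring done on maximum projections.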

[4] = tested on: Danio rerio Tg(wt1b:EGFP) embryo, pronephros; assay: pronephric angle neck segment to proximal convoluted tubule (mean of left and right), fold change vs DMSO control; higher = larger pronephric angle
In short: as §1

`Cc1ccc(-c2cc(C(F)(F)F)nn2-c2ccc(S(N)(=O)=O)cc2)cc1` [Celecoxib] was tested, and the glomerular separation [1] was 0.968 ± 0.38, the glomerular width [2] was 0.913 ± 0.059 and the “fraction of imaged embryos annotated as normal kidney” value (“fraction of imaged embryos annotated” below) [3] was 0.833. The “pronephric angle neck segment” value [4] was 1.06 ± 0.014.
In the case of `CC(=O)OC[C@H]1O[C@@H]([S-])[C@H](OC(C)=O)[C@@H](OC(C)=O)[C@@H]1OC(C)=O.CCP(CC)CC.[Au+]` [Auranofin], the glomerular separation [1] is reported as 1.55 ± 0.79, the glomerular width [2] is reported as 0.789 ± 0.038 and the “fraction of imaged embryos annotated” value [3] is reported as 0.417. For the same compound, the “pronephric angle neck segment” value [4] was 1.19 ± 0.024.
With `CN(C)CCN(Cc1ccccc1)c1ccccn1` [Tripelennamine hydrochloride] the glomerular separation [1] was 0.843 ± 0.37, the glomerular width [2] was 0.982 ± 0.054 and the “fraction of imaged embryos annotated” value [3] was 1. For the same compound, the “pronephric angle neck segment” value [4] was 1.1 ± 0.083.
With `O=C1CCc2cc(OCCCCc3nnnn3C3CCCCC3)ccc2N1` [Cilostazol] the glomerular separation [1] was 1.05 ± 0.38, the glomerular width [2] was 1 ± 0.023 and the “fraction of imaged embryos annotated” value [3] was 0.75. The “pronephric angle neck segment” value [4] was 0.994 ± 0.05.
`NC(CO)C(=O)NNCc1ccc(O)c(O)c1O` (centres undefined) [Benserazide hydrochloride] was tested, and the glomerular separation [1] was 1.17 ± 0.44, the glomerular width [2] was 1.01 ± 0.071 and the “fraction of imaged embryos annotated” value [3] was 0.667. The “pronephric angle neck segment” value [4] was 1.05 ± 0.039.
In the case of `CS(=O)(=O)c1ccc(C2=C(c3ccccc3)C(=O)OC2)cc1` [Rofecoxib], the glomerular separation [1] is reported as 0.981 ± 0.22, the glomerular width [2] is reported as 0.974 ± 0.11 and the “fraction of imaged embryos annotated” value [3] is reported as 1. For the same compound, the “pronephric angle neck segment” value [4] was 0.969 ± 0.024.
In the case of `CCN(CC)CCc1nc(-c2ccccc2)no1` [Oxalamine citrate salt], the glomerular separation [1] is reported as 0.929 ± 0.43, the glomerular width [2] is reported as 0.933 ± 0.016 and the “fraction of imaged embryos annotated” value [3] is reported as 0.917. The “pronephric angle neck segment” value [4] was 0.893 ± 0.035.
With `CC(C)(C)NC(=O)[C@@H]1C[C@@H]2CCCC[C@@H]2CN1C[C@@H](O)[C@H](Cc1ccccc1)NC(=O)[C@H](CC(N)=O)NC(=O)c1ccc2ccccc2n1` [Saquinavir mesylate] the glomerular separation [1] was 1.08 ± 0.35, the glomerular width [2] was 1.04 ± 0.085 and the “fraction of imaged embryos annotated” value [3] was 0.909. The “pronephric angle neck segment” value [4] was 0.977 ± 0.016.
In the case of `CC(C)(Oc1ccc(CCNC(=O)c2ccc(Cl)cc2)cc1)C(=O)O` [Bezafibrate], the glomerular separation [1] is reported as 0.842 ± 0.27, the glomerular width [2] is reported as 0.988 ± 0.072 and the “fraction of imaged embryos annotated” value [3] is reported as 0.917. For the same compound, the “pronephric angle neck segment” value [4] was 0.966 ± 0.0086.
For `CC(C)NCC(O)c1ccc(O)c(O)c1` (single isomer, unassigned; (+)) [(+)-Isoproterenol (+)-bitartrate salt], the glomerular separation [1] was 1.57 ± 0.7, the glomerular width [2] was 1.03 ± 0.023 and the “fraction of imaged embryos annotated” value [3] was 0.833. For the same compound, the “pronephric angle neck segment” value [4] was 1 ± 0.015.
`CO[C@@H]1[C@@H](O[C@@H]2O[C@H](C)[C@@H](O[C@H]3C[C@@](C)(O)[C@@H](OC(=O)CC(C)C)[C@H](C)O3)[C@H](N(C)C)[C@H]2O)[C@@H](CC=O)C[C@@H](C)[C@@H](O)/C=C/C=C/C[C@@H](C)OC(=O)C[C@H]1OC(C)=O` [Josamycin] was tested, and the glomerular separation [1] was 1.16 ± 0.39, the glomerular width [2] was 1.13 ± 0.093 and the “fraction of imaged embryos annotated” value [3] was 0.909. For the same compound, the “pronephric angle neck segment” value [4] was 1.0423 ± 0.00028.
For `CCOC(=O)C1=C(C)NC(C)=C(C(=O)OCC)C1c1ccccc1/C=C/C(=O)OC(C)(C)C` [Lacidipine], the glomerular separation [1] was 6.82 ± 2.2, the glomerular width [2] was 0.671 ± 0.0078 and the “fraction of imaged embryos annotated” value [3] was 0.167. For the same compound, the “pronephric angle neck segment” value [4] was 1.11 ± 0.073.
For `Cc1ncc([N+](=O)[O-])n1CC(O)CCl` (centres undefined) [Ornidazole], the glomerular separation [1] was 0.923 ± 0.39, the glomerular width [2] was 1.06 ± 0.028 and the “fraction of imaged embryos annotated” value [3] was 0.75. For the same compound, the “pronephric angle neck segment” value [4] was 0.985 ± 0.027.
In the case of `CN(C)C(=O)C(CCN1CCC(O)(c2ccc(Cl)cc2)CC1)(c1ccccc1)c1ccccc1` [Loperamide hydrochloride], the glomerular separation [1] is reported as 1.07 ± 0.32, the glomerular width [2] is reported as 1.04 ± 0.12 and the “fraction of imaged embryos annotated” value [3] is reported as 0.667. For the same compound, the “pronephric angle neck segment” value [4] was 1.03 ± 0.065.
In the case of `CO[C@@]1(NC(=O)Cc2cccs2)C(=O)N2C(C(=O)O)=C(COC(N)=O)CS[C@@H]21` [Cefoxitin sodium salt], the glomerular separation [1] is reported as 0.796 ± 0.27, the glomerular width [2] is reported as 0.975 ± 0.012 and the “fraction of imaged embryos annotated” value [3] is reported as 0.833. The “pronephric angle neck segment” value [4] was 0.968 ± 0.04.
For `C[C@@H]1C[C@H]2[C@@H]3CCC4=CC(=O)C=C[C@]4(C)[C@@]3(Cl)[C@@H](O)C[C@]2(C)[C@@]1(OC(=O)c1ccco1)C(=O)CCl` [Mometasone furoate], the glomerular separation [1] was 0.99 ± 0.37, the glomerular width [2] was 1.26 ± 0.082 and the “fraction of imaged embryos annotated” value [3] was 0.455. For the same compound, the “pronephric angle neck segment” value [4] was 0.993 ± 0.085.
`CC(C)(C#N)c1cc(Cn2cncn2)cc(C(C)(C)C#N)c1` [Anastrozole] was tested, and the glomerular separation [1] was 1.2 ± 0.37, the glomerular width [2] was 1.059 ± 0.0058 and the “fraction of imaged embryos annotated” value [3] was 0.75. The “pronephric angle neck segment” value [4] was 1.04 ± 0.062.
For `Cc1oncc1C(=O)Nc1ccc(C(F)(F)F)cc1` [Leflunomide], the glomerular separation [1] was 2.27 ± 1, the glomerular width [2] was 1.19 ± 0.15 and the “fraction of imaged embryos annotated” value [3] was 0.167. The “pronephric angle neck segment” value [4] was 1.23 ± 0.054.
For `CCC(C)(C)c1ccc(CC(C)CN2C[C@@H](C)O[C@@H](C)C2)cc1` (some centres undefined) [Amorolfine hydrochloride], the glomerular separation [1] was 0.874 ± 0.48, the glomerular width [2] was 0.987 ± 0.017 and the “fraction of imaged embryos annotated” value [3] was 0.917. For the same compound, the “pronephric angle neck segment” value [4] was 0.983 ± 0.05.
`CC[N+](C)(CC)CCC[n+]1c(-c2ccccc2)c2cc(N)ccc2c2ccc(N)cc21` [Propidium iodide] was tested, and the glomerular separation [1] was 0.946 ± 0.41, the glomerular width [2] was 1.16 ± 0.087 and the “fraction of imaged embryos annotated” value [3] was 0.727. The “pronephric angle neck segment” value [4] was 0.959 ± 0.036.
With `CC(=O)OCC(=O)[C@@]1(O)[C@H](C)C[C@H]2[C@@H]3CCC4=CC(=O)C=C[C@]4(C)[C@@]3(F)[C@@H](O)C[C@@]21C` [Dexamethasone acetate] the glomerular separation [1] was 1 ± 0.25, the glomerular width [2] was 1.252 ± 0.0072 and the “fraction of imaged embryos annotated” value [3] was 1. The “pronephric angle neck segment” value [4] was 1.02 ± 0.034.
`CC(C)(Oc1ccc(Cl)cc1)C(=O)O` [Clofibric acid] was tested, and the glomerular separation [1] was 1.17 ± 0.56, the glomerular width [2] was 0.927 ± 0.036 and the “fraction of imaged embryos annotated” value [3] was 0.667. The “pronephric angle neck segment” value [4] was 1.001 ± 0.0094.
For `CC(C)C(=O)c1c(C(C)C)nn2ccccc12` [Ibudilast], the glomerular separation [1] was 0.785 ± 0.21, the glomerular width [2] was 0.92 ± 0.051 and the “fraction of imaged embryos annotated” value [3] was 1. The “pronephric angle neck segment” value [4] was 1.01 ± 0.036.
`C[C@@H]1C[C@H]2[C@@H]3C[C@H](F)C4=CC(=O)C=C[C@]4(C)[C@@]3(F)[C@@H](O)C[C@]2(C)[C@@]1(O)C(=O)CO` [Flumethasone] was tested, and the glomerular separation [1] was 0.902 ± 0.3, the glomerular width [2] was 1.28 ± 0.012 and the “fraction of imaged embryos annotated” value [3] was 0.417. For the same compound, the “pronephric angle neck segment” value [4] was 0.977 ± 0.049.
`COC(=O)N/N=C/c1c[n+]([O-])c2ccccc2[n+]1[O-]` [Carbadox] was tested, and the glomerular separation [1] was 1.17 ± 0.61, the glomerular width [2] was 0.931 ± 0.063 and the “fraction of imaged embryos annotated” value [3] was 0.833. For the same compound, the “pronephric angle neck segment” value [4] was 1.13 ± 0.11.
In the case of `CNCC(O)c1ccc(OC(=O)C(C)(C)C)c(OC(=O)C(C)(C)C)c1` (centres undefined) [Dipivefrin hydrochloride], the glomerular separation [1] is reported as 0.794 ± 0.16, the glomerular width [2] is reported as 1.04 ± 0.036 and the “fraction of imaged embryos annotated” value [3] is reported as 0.833. For the same compound, the “pronephric angle neck segment” value [4] was 1.03 ± 0.081.
